In the library only some 6.7% were active in any assay of this set; here they are far more common.
Pf Dd2 growth – P. falciparum Dd2 growth inhibition. SYBR Green, 72 h; stronger effect = lower value. activity change, % at 10 µM. actives 2.3% (n = 94,000). AID 1159554; in the data active = activity change below about -80%; inconclusive = no clear call, values can overlap the other calls
C diff HTS – inhibitors of Clostridium difficile growth; actives 0.25% (n = 86,000); AID 1259249; growth activity, negative = inhibition, % at 16 µg/mL (by protocol); Clostridium difficile clinical isolate growth, OD600, 24 h; stronger effect = lower value;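 active = mean growth activity at or below -80% and every replicate also at or below -80%; inconclusive = mean at or below -80% but some replicate above -80%; inactive = mean growth activity above -80%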
T cruzi growth-1 – inhibitors of T. cruzi proliferation. T. cruzi beta-gal in NIH3T3, GalScreen luminescence, 90 h. inhibition, % at 8.34 µM. actives 5.9% (n = 77,000). AID 624255;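 active = mean inhibition above about 93%, with at least 55% of replicates each passing it, limit read from the data, passing the limit was not always enough; inconclusive = only one of those two conditions holds; inactive = neither condition holds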
T cruzi growth-2 – blocks T. cruzi growth in NIH3T3 host cells. shares compounds with T cruzi growth-1. T. cruzi beta-gal in NIH3T3, GalScreen luminescence, 90 h. inhibition, % at 8.35 µM. actives 72% (n = 5,600);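 active = mean replicate inhibition above about 95% and at least 55% of replicates individually reaching it, limit read from the data; inconclusive = only one of the two criteria is met; inactive = neither criterion is met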
T cruzi growth-3 – inhibitors of T. cruzi proliferation | shares compounds with T cruzi growth-1 | T. cruzi beta-gal in NIH3T3, GalScreen luminescence, 90 h | inhibition, % at 2.09 µM | actives 21% (n = 5,600) | AID 651740;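 active = mean inhibition above about 95%, with at least 55% of replicates also reaching it, limit read from the data; inconclusive = meets just one of the two conditions; inactive = meets neither condition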
3T3 cytotox – kills mouse NIH/3T3 fibroblasts; shares compounds with T cruzi growth-1; NIH/3T3 viability, CellTiter-Glo ATP luminescence, 90 h; cytotoxicity (signal decrease), % at 8.35 µM; actives 14% (n = 5,600);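 active = mean signal decrease across replicates above about 35% based on untreated-well scatter, with enough replicates individually passing, limit read from the data; inconclusive = no rule stated though some were filed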
3T3 cytotox 2 – cytotoxicity in mouse NIH/3T3 fibroblasts; NIH/3T3 viability, CellTiter-Glo ATP luminescence, 90 h; inhibition, % at 24.9 µM; actives 56% (n = 5,600); shares compounds with T cruzi growth-1;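 active = mean loss of cell viability signal at or above a set limit, and enough replicates individually reaching it; inconclusive = meets only the mean limit or only the replicate share; inactive = meets neither condition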
Of the large screens only hits and unclear results are named; the others gave an inactive call (follow-up assays come after a bar, where shown).

N#C[C@@H]1[C@@H](c2ccc(C#Cc3ccccc3F)cc2)[C@@H](CO)N1C(=O)C1CC1	none
C[C@@H]1CN([C@@H](C)CO)S(=O)(=O)c2ccc(C#Cc3ccccn3)cc2O[C@H]1CN(C)C	none (no result: T cruzi growth-1)
O=C(C[C@H]1C[C@@H]2c3cc(NC(=O)CC4CC4)ccc3O[C@@H]2[C@@H](CO)O1)NCc1cccc(F)c1	none
COc1ccccc1NC(=O)N1C[C@@H](O)COC[C@@H]2O[C@@H](CC(=O)NCc3ccccc3)CC[C@H]21	none
C[C@@H]1CCCCO[C@H](CN(C)C(=O)Nc2ccc(C(F)(F)F)cc2)[C@H](C)CN([C@H](C)CO)C(=O)c2cc(NC(=O)CCC(F)(F)F)ccc2O1	T cruzi growth-1 107 | T cruzi growth-2 106 | T cruzi growth-3 105 | 3T3 cytotox inactive | 3T3 cytotox 2 inactive
COc1ccc(NC(=O)N2CC(=O)N3[C@H](C2)[C@H](c2ccc(Br)cc2)[C@@H]3CO)cc1	none (no result: T cruzi growth-1)
C[C@H](CO)N1C[C@H](C)[C@@H](CN(C)C(=O)Nc2ccc(C(F)(F)F)cc2)Oc2c(NS(=O)(=O)c3ccc(Cl)cc3)cccc2C1=O	none
CC(C)NC(=O)N(C)C[C@H]1OCCCC[C@H](C)Oc2ccc(NC(=O)C3CCCCC3)cc2C(=O)N([C@H](C)CO)C[C@@H]1C	none
O=C(Nc1ccccc1)N1C[C@@H]2[C@H](c3ccccc31)[C@@H](CO)N2Cc1ccccc1Cl	none
C[C@@H]1CCCCO[C@@H](CN(C)S(=O)(=O)c2ccccc2)[C@@H](C)CN([C@@H](C)CO)C(=O)c2cc(NS(=O)(=O)c3ccc(F)cc3)ccc2O1	none
OC[C@@H]1[C@H](c2ccc(-c3ccccc3F)cc2)[C@@H]2CN(Cc3cccnc3)CCCCN12	none
O=S(=O)(Cc1ccccc1)N1CCCCN2[C@H](CO)[C@H](c3ccc(-c4cccnc4)cc3)[C@H]2C1	T cruzi growth-1 108.2 | T cruzi growth-2 107.5 | T cruzi growth-3 inactive | 3T3 cytotox inactive | 3T3 cytotox 2 27.4
CCNC(=O)C[C@H]1C=C[C@@H](NC(=O)C2CC2)[C@@H](CO)O1	none (no result: T cruzi growth-1)
C[C@H](CO)N1C[C@H](C)[C@H](CN(C)Cc2cccc(C(F)(F)F)c2)Oc2ncc(-c3ccccc3)cc2C1=O	T cruzi growth-1 119 | T cruzi growth-2 99 | T cruzi growth-3 inactive | 3T3 cytotox inactive | 3T3 cytotox 2 inactive
CC(=O)N1[C@@H]2c3ccc(C4=CCCCC4)c(=O)n3C[C@H]1[C@H](CO)[C@H]2C(=O)N[C@@H](C)c1ccccc1	T cruzi growth-1 active (no result: Pf Dd2 growth) | T cruzi growth-2 inactive | T cruzi growth-3 inactive | 3T3 cytotox inactive | 3T3 cytotox 2 inactive
Cc1ccc(-c2ccc3c(c2)O[C@H](CN(C)C(=O)Nc2ccc(F)cc2)[C@@H](C)CN([C@H](C)CO)S3(=O)=O)cc1	none
COc1ccc(C#Cc2ccc([C@H]3[C@H]4CN(C(=O)Nc5ccccc5F)CCCCN4[C@H]3CO)cc2)cc1	T cruzi growth-1 120.3 | T cruzi growth-2 106.1 | T cruzi growth-3 inactive | 3T3 cytotox inactive | 3T3 cytotox 2 32.8
O=C(CN1CCOCC1)NCC[C@@H]1CC[C@H](NC(=O)Cc2ccccn2)[C@H](CO)O1	none (no result: C diff HTS)
O=C(C[C@H]1C=C[C@@H](NC(=O)C2CCOCC2)[C@H](CO)O1)Nc1ccccc1	none (no result: T cruzi growth-1)
C[C@@H]1CN([C@H](C)CO)S(=O)(=O)c2ccc(-c3cccnc3)cc2O[C@@H]1CN(C)Cc1cccnc1	none
O=C(Nc1ccccc1)N1CCCCN2[C@H](C1)[C@H](c1ccc(C#Cc3ccccc3)cc1)[C@@H]2CO	T cruzi growth-1 105.9 | T cruzi growth-2 104.2 | T cruzi growth-3 inactive | 3T3 cytotox inactive | 3T3 cytotox 2 39.2
Cc1ccc(S(=O)(=O)Nc2ccc3c(c2)C(=O)N([C@H](C)CO)C[C@H](C)[C@H](CN(C)Cc2ccc4c(c2)OCO4)OCCCC[C@H](C)O3)cc1	none
CN(C)C(=O)C[C@@H]1CC[C@H]2[C@@H](COc3ccc(NC(=O)c4ccc(F)c(F)c4)cc3C(=O)N2C)O1	none
